Results on nine molecules are retold here after PubChem BioAssay (NCI).

What all share (assay): NCI-60 one-dose screen, 48 h (100 = growth as untreated, 0 = no growth, -100 = all killed)
Test [1] has as its system DU-145 prostate. As to conditions: 10 µM unless noted.
Test [2] has as its system K-562 leukemia. As to conditions: 10 µM unless noted.
Test [3] deals with MALME-3M melanoma. The following applies: 10 µM unless noted.
For test [4], the system named is MDA-MB-231 breast. As to conditions: 10 µM unless noted.
The test system of test [5] is RXF 393 renal. The following applies: 10 µM unless noted.
For test [6], the system named is SF-268 CNS. As to conditions: 10 µM unless noted.
The subject of test [7] is SF-295 CNS. As to conditions: 10 µM unless noted.
In test [8] the test system is SF-539 CNS. As to conditions: 10 µM unless noted.
Test [9] relates to UACC-257 melanoma. The following applies: 10 µM unless noted.
The test system of test [10] is HCT-15 colon. The following applies: 10 µM unless noted.
Test [11] has as its system SNB-19 CNS. The following applies: 10 µM unless noted.
Test [12] has as its system U251 CNS. As to conditions: 10 µM unless noted.
In test [13] the test system is PC-3 prostate. As to conditions: 10 µM unless noted.
In test [14] the test system is SK-MEL-5 melanoma. The following applies: 10 µM unless noted.
Test [15] relates to UACC-62 melanoma. As to conditions: 10 µM unless noted.
For test [16], the system named is SK-MEL-28 melanoma. As to conditions: 10 µM unless noted.
Test [17] concerns M14 melanoma. As to conditions: 10 µM unless noted.
The subject of test [18] is HT29 colon. The following applies: 10 µM unless noted.
Test [19] relates to SNB-75 CNS. As to conditions: 10 µM unless noted.
For test [20], the system named is LOX IMVI melanoma. The following applies: 10 µM.

About 83,000 compounds went through this panel and 20% of them were active in at least one assay; those are over-represented in the sample as a whole.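 Cells were grown in 96-well plates and exposed to the test compound at a single concentration for 48 hours; results are reported as percent growth, with values below 10 considered active.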 Unmarked numbers belong to inactive results. Calls of active or inactive are those of the source.

Consider `C=C1CC[C@@H]2[C@]3(C)COC(c4cn[nH]c4-c4cccc(Cl)c4)O[C@@H]3CC[C@@]2(C)[C@@H]1C/C=C1/C(=O)OCC1O` (stereo partly drawn), for which the growth in [1] is 25.5%; in test [2], 5% (active); in test [3] it was -50.7% (active); in test [4], -52.7% (active); in test [5], -91% (active); in test [6], 34.3%. Besides, the growth is -32.8% (active) in test [7]; -89.8% (active) in test [8]; -33.1% (active) in [9]; -59.2% (active) in test [10]; 5.54% (active) in [11]; -85.8% (active) in test [12]. Also, the growth in test [13] is -0.106% (active); in [14] it was -79.6% (active); in test [15] it was -86.9% (active); in [16] it was -76.6% (active).
Take `COc1cc(/C=C/C(=O)c2nnn(-c3ccc(Cl)cc3)c2C)cc(OC)c1OC`: the growth was 17.3% in test [1]; 3.43% (active) in [2]; 49% in test [3]; 49.7% in [5]; 38.8% in [6]; 51.8% in [7]. The growth was 52% in test [8]; 35.3% in [9]; 30.4% in test [17]; 12.4% in test [10]; 15.5% in test [18]; 22.5% in test [19]. The growth was 60.3% in test [11]; 17.3% in test [12]; 30.6% in test [13]; 21.5% in test [14]; 28.7% in test [15]; 46.9% in test [16].
Regarding `O=C(/C=C/c1cccc(OCc2ccccc2)c1)c1nc2ccccc2[nH]1`, the growth in test [1] was 55.9%; in test [2], -8.72% (active); in test [3], 90.9%; in test [5], 20.4%; in [6], 62.3%; in [7] it was 69.9%. For the same molecule, the growth in test [8] is -56.5% (active); in test [9], 70.1%; in test [17] it was 1.55% (active); in test [10], -75.5% (active); in test [18] it was -45.7% (active); in [19] it was 66.8%. Further, the growth is 53.6% in test [11]; -65.8% (active) in [12]; 25.9% in test [13]; 72.1% in test [14]; 56% in test [15]; 94.9% in [16].
With `COc1ccc(-c2cc(C(=O)NCc3ccccc3)nn2-c2ccc(S(C)(=O)=O)cc2)cc1OC`, the growth in test [1] was 105%; in [2], 105%; in [3], 108%; in test [5], 110%; in [6], 97.3%; in [7], 98.1%. Further, the growth in test [8] is 95.2%; in test [9], 105%; in test [17], 111%; in test [10] it was 108%; in [18] it was 102%; in test [19] it was 62.5%. In addition, the growth was 95.2% in [11]; 99.2% in [12]; 110% in test [13]; 97.1% in [14]; 111% in [15]; 134% in test [16].
On to `COc1ccc(-c2ccc(SCC(=O)Nc3ccc(S(N)(=O)=O)cc3Br)nn2)cc1`, for which the growth in [1] was 72%; in test [2], 101%; in test [3] it was 89.4%; in [4] it was 85.1%; in test [5] it was 89.2%; in test [6], 17.9%. Further, the growth was 60.2% in test [7]; 42.9% in [8]; 87.9% in test [9]; 84.5% in test [10]; 23.4% in test [11]; 52.4% in test [12]. Further, the growth was 73.5% in [13], 94.3% in test [14], 83.2% in test [15] and 99.2% in test [16].
For `N#Cc1ccc(/C=N/NC(=O)c2[nH]c3ccc(Br)cc3c2-c2ccccc2)o1`, the growth in test [1] is 8.4% (active); in [2], 2.28% (active); in [3] it was 22%; in [5], -2.8% (active); in [6], 17.7%; in test [7], 16%. For the same molecule, the growth in test [8] is -16.8% (active); in test [9], 13.6%; in [17], 12.1%; in test [10], 8.65% (active); in [18], -15.3% (active); in test [19] it was 5.21% (active). For the same molecule, the growth was 34.5% in test [11]; 6.89% (active) in test [12]; 13.1% in test [13]; -65.5% (active) in test [14]; 15.2% in [15]; 27.4% in test [16].
Turning to `CCCCn1c(O)c(N=Nc2nc(-c3cc4ccccc4oc3=O)cs2)c2cc(Br)ccc21`, the growth in test [1] is 108%; in test [2], 105%; in test [3] it was 105%; in [4] it was 106%; in test [6] it was 97%; in test [7], 105%. In addition, the growth in test [8] is 103%; in test [9], 103%; in [17] it was 112%; in [10], 102%; in test [18], 112%; in test [19], 102%. Besides, the growth in test [11] was 95.3%; in test [12], 101%; in test [13], 97.4%; in test [14], 98.3%; in test [15] it was 93.5%; in test [20], 94.7%. Besides, the growth in test [16] was 104%.
With `CC12CC[C@@H]3[C@]4(C)COC(c5cn[nH]c5-c5ccc(Cl)cc5)O[C@@H]4CC[C@@]3(C)[C@@H]1CC(C1=CCOC1=O)O2` (stereo partly drawn), the growth in test [1] is 61.6%; in [2], 24.9%; in test [3] it was 58%; in test [4] it was 52.1%; in test [5] it was 5.04% (active); in test [6] it was 60.3%. Further, the growth in test [7] was 43.8%; in test [8], 51.2%; in test [9], 46.7%; in test [10], 36.2%; in test [11] it was 54.5%; in [12], 50%. Further, the growth was 19.4% in test [13]; 16.5% in test [14]; 33.4% in [15]; 46.2% in [20]; 39.2% in test [16].
For `CCCCCCn1c(O)c(N=Nc2nc(-c3cc4ccccc4oc3=O)cs2)c2ccccc21`, the growth was 10.1% in test [1]; 29.8% in [2]; -72.1% (active) in test [3]; -65.6% (active) in [4]; 11% in test [6]; 47.8% in test [7]. For the same molecule, the growth in test [8] is 56.1%; in test [9], 46.3%; in [17], -4.72% (active); in [10], 36.7%; in test [18] it was -39.7% (active); in [19] it was 81.4%. Besides, the growth in test [11] was 40%; in [12], -57.5% (active); in [13], -2.73% (active); in test [14] it was -64.8% (active); in test [15] it was -2.7% (active); in [16] it was -39.3% (active).
